KCNH2 3.1 block: KCNH2 3.1 (human) potassium channel inhibition; activity change, % (tested at about 1.8 µM); AID 720553; U2OS KCNH2 3.1, thallium flux FluxOr; stronger effect = lower value; 340,000 tested, 0.95% active;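 active = maximum activity change below -70%; inconclusive = maximum activity change from -70% to -50%; inactive = maximum activity change above -50%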;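 note: thallium influx rate constant from kinetic fluorescence after stimulation buffer; % is set by controls: 0 for no effect and ±100 for the full control effect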
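Channel expression came from 3.1 mutant virus (1.77 x 10^8 /mL) applied to suspended U2OS cells for 4 h. Flux was tracked with FluxOr dye plus Red40 quencher, and kinetic rate constants normalized to controls.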
MmCpn inh: blocks the Methanococcus maripaludis chaperonin Mm-Cpn; purified Mm-Cpn ATPase, ADP Transcreener TR-FRET; Potency, µM (series often up to 76.9 µM), without a hit: at the top dose activity, negative = inhibition, hits mostly inhibitors; 330,000 tested, 0.031% active; note: potency is the fitted concentration of half-maximal effect; % is set by controls: 0 for no effect and ±100 for the full control effect; nearly all actives have a fitted effect of over 80% in size
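Quantitative HTS used 25 nM Mm-CPN and 10 uM ATP in magnesium/KCl Tris buffer, pH 7.4, with 1 mM DTT. Hydrolysis ran 30 min at 37°C; ADP was read by HTRF.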
p53 reactivation: restores transcriptional activity of mutant p53 | H1299 p53-A138V BP100-luciferase reporter, luminescence, 24 h | Potency, µM (doses to about 92.2 µM), inactives show top-dose activity change, positive = activation, actives largely listed as activators | 320,000 tested, 0.063% active | AID 504706; note: potency is the fitted concentration of half-maximal effect; % of control where 0% means no effect; nearly all actives have a fitted effect of over 45% in size
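H1299 (p53-null), stable ts p53-A138V + BP100-Luc; 1000 cells/well, Opti-MEM/10% FBS; cpd 4 pt, 1:5; 24 h, 37 deg C, 5% CO2; detection reagent 10 min RT; luminescence.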
uPA surface inh: cell surface uPA generation inhibition | cell surface uPA generation assay, qHTS | 330,000 tested, 0.31% active | Potency, µM (series often up to 38.3 µM), for inactives: at the highest dose activity change, negative = inhibition, most hits filed as inhibitors; active = well fitted inhibition curve with a large enough effect; inconclusive = small, poorly fitted or top-dose-only effect; inactive = no such curve, though single readings can be large or run the other way; tested in mouse RAW 264.7 cells; note: potency is the fitted concentration of half-maximal effect; % is set by controls: 0 for no effect and ±100 for the full control effect; nearly all actives have a fitted effect of over 55% in size
KCNH2 WT inh: blocks the wildtype human KCNH2 potassium channel. Q12809. U2OS, BacMam KCNH2, thallium flux FluxOr; stronger effect = lower value. activity change, % at 1.84 µM. 340,000 tested, 0.37% active;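 active = maximum activity change below -70%; inconclusive = maximum activity change between -70% and -50%; inactive = maximum activity change above -50%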; note: % is set by controls: 0 for no effect and ±100 for the full control effect
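U2OS cells were transduced with wild-type KCNH2 virus (2.03 x 10^8 / mL) for 4 h at room temperature, then cultured overnight at 37 C. Thallium flux was read with FluxOr dye. Rate constants were normalized to DMSO controls.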
S-ASM inh: blocks human secretory acid sphingomyelinase. P17405. placental ASM, HMU-PC fluorogenic substrate, 60 min. Potency, µM (top dose mostly 57.5 µM), inactives show top-dose activity change, negative = inhibition, hits mostly inhibitors. 340,000 tested, 0.006% active; note: potency is the fitted concentration of half-maximal effect
Target sequence (P17405 47-631 limits assumed): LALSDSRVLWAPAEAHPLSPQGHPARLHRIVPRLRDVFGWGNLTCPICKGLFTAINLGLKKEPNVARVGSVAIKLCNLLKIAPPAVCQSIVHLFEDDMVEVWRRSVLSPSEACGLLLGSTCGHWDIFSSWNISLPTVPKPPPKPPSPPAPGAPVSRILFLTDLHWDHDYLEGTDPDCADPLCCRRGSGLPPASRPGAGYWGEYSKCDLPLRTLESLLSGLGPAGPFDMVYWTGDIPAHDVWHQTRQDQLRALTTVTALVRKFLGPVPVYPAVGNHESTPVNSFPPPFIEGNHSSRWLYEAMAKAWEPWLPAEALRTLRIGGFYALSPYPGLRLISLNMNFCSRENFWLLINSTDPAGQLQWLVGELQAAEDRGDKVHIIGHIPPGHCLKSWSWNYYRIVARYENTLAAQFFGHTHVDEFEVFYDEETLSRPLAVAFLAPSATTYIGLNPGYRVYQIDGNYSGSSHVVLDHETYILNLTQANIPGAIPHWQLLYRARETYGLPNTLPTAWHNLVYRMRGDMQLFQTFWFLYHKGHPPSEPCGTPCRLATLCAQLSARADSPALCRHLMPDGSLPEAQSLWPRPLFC
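Steps: dispense placental human ASM, pin compound, wait 10 min at room temperature, add HMU-PC0 substrate at 9 uM final, incubate 60 min at 37 °C, add stop solution raising pH to 10, read fluorescence.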
* = called active by the depositor; i = inactive; ? = inconclusive; . = no result shown. Rows were chosen to be rich in hits. Some 1.4% of all compounds tested hit in one or more screens of this group. Unless noted, calls come from the whole dose curve; as a rule, active = well fitted curve in the direction sought with a large enough effect; inconclusive = small, poorly fitted or top-dose-only effect, or another doubt; inactive = no such curve, though single readings can be large; an effect the other way counts as inactive or inconclusive.

SMILES	KCNH2 3.1 block	MmCpn inh	p53 reactivation	uPA surface inh	KCNH2 WT inh	S-ASM inh
O=C(N/C(=C/c1cccc(Br)c1)C(=O)N1CCOCC1)c1ccco1	-6	.	.	.	5	.
COc1ncccc1C(=O)N1CCCC(C(=O)Nc2cccc(-c3ccc(F)cc3)c2)C1 (stereo not given)	-4	.	.	.	30	.
COc1ccc(NS(=O)(=O)c2cccc(NC(=O)c3ccc(Cl)nc3)c2)cc1	-21	-1%	?	-11%	-1	-11%
COc1cc(NC(=O)CN2CCCCCC2)cc(OC)c1	-10	-7%	-6%	.	-2	4%
Cc1ccc(NC(=O)c2ccc(C)cc2)cc1	-9	-1%	?	2.8µM*	-4	-1%
CCCN(CCC)CC(O)COc1ccc([N+](=O)[O-])cc1 (stereo not given)	?	-4%	23%	1%	-75*	-2%
O=C(CN1CCCCCC1)Nc1ccc(Oc2ccccc2)cc1	-96*	-3%	15%	1%	8	1%
CN1C(=O)[C@H]2[C@@H](c3ccc(C(F)(F)F)cc3)N[C@]3(CCCN(Cc4ccco4)C3=O)[C@H]2C1=O	2	.	.	.	9	.
CCN1CCN(CCCNC(=O)c2ccc(CS(=O)c3ccc(Br)cc3)o2)CC1 (stereo not given)	-12	1%	15%	8%	-11	5%
Cc1cc(C)c(CN2CCN(CCCn3ccc(NC(=O)OCc4ccccc4)nc3=O)CC2)c(C)c1	-82*	.	.	?	-44	0%
CCOC(=O)c1c(-c2ccc(C)cc2)csc1NC(=O)c1cc2ccccc2oc1=O	-122*	-1%	-10%	0%	0	0%
COc1ccc(CNCC(O)(c2ccccc2)c2ccc(Cl)cc2)cc1 (stereo not given)	-72*	1%	-4%	-1%	-22	-2%
Cc1nn(-c2nc3ccccc3[nH]2)c(N)c1-c1ccc(Cl)cc1	-84*	0%	?	-11%	-6	-20%
CNc1oc(-c2ccccc2)nc1C#N	-81*	-3%	5%	-9%	-3	-2%
CCOC(=O)c1nnn(CC(=O)N2N=C(c3ccc(Cl)cc3)CC2c2ccc(OC)cc2)c1C(=O)OCC (stereo not given)	?	0%	4%	-2%	-76*	-18%
COC(=O)C(C)n1cnc2c(nnn2-c2ccccc2)c1=O (stereo not given)	12	-1%	.	-7%	6	-2%
O=C(OCc1csc(-c2ccccc2)n1)c1ccc(O)cc1	-80*	-3%	2%	-15%	-12	-10%
CCCCNC(=O)CN1CCN(Cc2ccc3cc(OC)ccc3c2)CC1	-84*	-3%	0%	12%	-15	0%
Clc1ccc(CN2C3=NCCCN3c3ccccc32)cc1	?	0%	-7%	-1%	41	3%
Cc1ccc(OCc2occc2C(=O)O)cc1	-5	.	.	11%	-3	0%
COc1ccc(C2CC(=O)N3CN(c4ccc(C)c(Cl)c4)CSC3=C2C#N)cc1OC (stereo not given)	-11	-26%	1%	7.1µM*	-2	19%
O=C(c1ccco1)N1CCN(Cc2cc(=O)oc3cc(O)ccc23)CC1	-33	-3%	-1%	-10%	8	i
COCCOC(=O)C1=C(C)NC(=S)NC1c1cccs1 (stereo not given)	-76*	1%	-3%	0%	1	4%
COc1cccc(C(=O)NC(C)C(c2cccs2)N2CCN(C)CC2)c1 (stereo not given)	-72*	-10%	-2%	.	-5	3%
